# V-ATPase pHluor: regulators of yeast V-ATPase proton transport; S. cerevisiae, pHLuorin cytosolic pH fluorescence; 0.37% of 350,000 active; response, % at 10 µM; in the data active means response mostly above about 7.3%, no sharp cut-off; inactive means mostly below about 5.4%; further: actives read high
# tim10-1 inh: inhibits growth of tim10-1 mutant yeast; inhibition, % at 20 µM; S. cerevisiae tim10-1 ts strain growth, BacTiter-Glo, 24 h; AID 463190; 2.2% of 330,000 active;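 active means inhibition of at least 40%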;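 further: mutant grown at 25 °C; 0% = DMSO wells with yeast and 100% = wells holding no yeast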
# tim23-1 inh: tim23-1 yeast growth inhibition | S. cerevisiae tim23-1 growth, BacTiter-Glo luminescence, 24 h | 1.3% of 330,000 active | inhibition, % at 20 µM;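 active means growth inhibition of the mutant yeast at or above 50%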;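 further: temperature-sensitive mutant grown at 25 °C; plate controls were DMSO-treated mutant yeast for no effect and medium wells lacking yeast for full effect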
# TIM10 inh: inhibits growth of TIM10 yeast strain; S. cerevisiae TIM10 strain growth, BacTiter-Glo luminescence, 24 h; inhibition, % at 10 µM; 1.4% of 330,000 active; AID 463195;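 active means inhibition of 40% or more at the single tested concentration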;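 further: wild-type TIM10 isogenic control strain grown at permissive 25 °C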
# SKKanGAS inh: blocks kanamycin growth of S. pyogenes SKKanGAS strain. inhibition, % at 7.5 µM. BacTiter-Glo, 6 h. 1.3% of 300,000 active;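 active means mean replicate score, as percent of positive control median, at least 50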;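 further: strain carries kanamycin resistance gene driven by streptokinase promoter and grows in 40 µg/ml kanamycin; loss of luminescence reflects streptokinase promoter inhibition or plain growth inhibition; 0% = median of DMSO wells and 100% = positive control at its reference dose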
# PfHsp90 yeast 2: growth inhibition of yeast expressing Plasmodium Hsp90 | S. cerevisiae expressing PfHsp90, BacTiter-Glo ATP, 48 h; yeast lacking PDR1 and PDR3 efflux regulators | inhibition, % at 9.4 µM | 0.32% of 310,000 active | AID 504621;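 active means every replicate shows inhibition above about 80%, whatever the replicate mean, limit read from the data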;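 further: 0% = DMSO neutral controls and 100% = 20 µM radicicol positive controls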
# V-ATPase pH SP: yeast V-ATPase proton transport regulation; AID 602197; S. cerevisiae pHLuorin cytosolic pH; response, % at 10 µM; shares compounds with V-ATPase pHluor; 2% of 980 active; in the data active means response above about 24%;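 further: plate controls were vehicle wells for no effect and positive control wells for full effect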
# An asterisk follows results filed as active; / = no result given. The list is not random: actives were taken first. Their share in the collection is about 4.6%.
SMILES,V-ATPase pHluor,tim10-1 inh,tim23-1 inh,TIM10 inh,SKKanGAS inh,PfHsp90 yeast 2,V-ATPase pH SP
CN(C(=O)COC(=O)CNC(=O)c1sc2ccccc2c1Cl)c1ccccc1,4,22,33,15,0,-7,/
CN1CCN(C(=O)c2cc(COc3ccc(F)cc3Cl)on2)CC1c1ccccc1 (stereo not drawn),0,36,46,38,3,72,/
S=C1SCN(Cc2ccccc2)CN1Cc1ccccc1,2,11,16,2,5,-18,/
Cc1ccc(-c2nc(SCC(=O)N(C)c3c(N)n(Cc4ccccc4)c(=O)[nH]c3=O)n[nH]2)cc1,-1,-3,0,10,1,10,/
CN(C)CCC(=O)c1ccc(F)cc1,1,3,14,16,5,-10,11
CNC(=O)CN(Cc1ccccc1)S(=O)(=O)c1ccc(Cl)cc1,-1,12,14,-1,0,-3,/
COc1ccccc1OCCC(=O)OCC(=O)c1[nH]c(C)c(C(C)=O)c1C,2,12,3,2,-12,13,/
C#CCn1c2ccccc2c2nc3ccccc3nc21,1,-15,-16,2,-3,-20,/
C/C(=N\O)C(C)(C)Nc1cccc(Br)c1,16*,-15,-11,-11,2,15,4
CCCCC1CCC(C(=O)N(CCC(C)C)c2c(N)n(CCCC)c(=O)[nH]c2=O)CC1 (stereo not drawn),-1,/,/,/,/,/,/
Cc1ccc(S(=O)(=O)N2CCN(C(=O)COC(=O)CCOc3cc(C)ccc3C)CC2)cc1,10*,27,13,23,-5,-7,2
C[C@H](NC(=O)c1nc[nH]c1C(=O)N[C@@H](CCCCNC(=O)OC(C)(C)C)C(=O)OC(C)(C)C)c1ccccc1,5,16,18,-3,26,5,/
COc1cc(CC(=O)OCC(=O)NC2CCCC2)cc(OC)c1OC,12*,7,0,0,/,7,-1
O=C1NC(c2ccccc2)N=C2Oc3ccccc3C=C12 (stereo not drawn),-1,/,/,/,/,-19,/
COCCNC(=O)C(c1ccc(C)o1)N(Cc1ccc(F)cc1)C(=O)Cn1nnc2ccccc21 (stereo not drawn),24*,11,7,11,4,-17,-2
CCN(CC)c1ccc2nc3ccccc3[n+](CC)c2c1,-3,29,21,27,33,29,/
O=C(c1cn(-c2ccccc2)nc1-c1cccc(Br)c1)N1CCOCC1,-2,34,36,8,1,48,/
O=C(COC(=O)c1cc(S(=O)(=O)N2CCOCC2)ccc1F)Nc1ccccc1C(F)(F)F,0,/,/,/,/,/,/
CCN=c1scc(-c2ccc3c(c2)NC(=O)CO3)n1N=C1CCCC1,-5,11,33,12,11,2,/
C=CC[C@@H](CC(=O)N(CCO)Cc1ccccc1)C(=O)N[C@@H](C)COC(=O)[C@@H](CC=C)CC(=O)OC(C)(C)C,14*,3,1,3,/,-2,5
CCOC(=O)c1nc2c(ccc3ccccc32)cc1C,3,20,32,15,-13,/,-1
Cc1ccc(Nc2nc3ccccc3c(=O)[nH]2)cc1C,11*,14,6,22,-14,6,-1
O=C(NC(Cc1ccccc1)C(=O)N1CCN(c2ccccn2)CC1)c1ccco1 (stereo not drawn),12*,1,21,-9,-1,16,-2
O=C(Nc1ccc(S(=O)(=O)Nc2cnc3ccccc3n2)cc1)c1ccc(Cl)cc1Cl,0,6,-3,3,15,/,/
COCCNC(=O)C(c1ccccc1)N(Cc1cccs1)C(=O)Cn1nnc2ccccc21 (stereo not drawn),24*,8,19,3,2,17,-6
CCCCn1c(N)c(N(CC(C)C)C(=O)CN2C(=O)NC3(CCC(C(C)(C)CC)CC3)C2=O)c(=O)[nH]c1=O (stereo not drawn),0,/,/,/,/,-9,/
Cc1nnc(SCC(=O)N2CCCCCC2)n(N)c1=O,8.0*,-2,12,-13,/,/,-3
Cc1ccccc1-c1ccccc1CN1[C@@H](C(C)C)COCCS1(=O)=O,8.8*,14,42,-8,/,-15,2
COc1cc(NC(=O)c2cc3ccccc3cc2O)c(OC)cc1Cl,-4,-24,-4,-4,17,-6,/
O=C1C2CC=CCC2C(=O)N1Cc1ccccc1 (stereo not drawn),6,-12,-7,-12,6,9,/

# Screening data: PubChem, several laboratories
